GSIS activator – GLuc luminescence reporter in INS-1E cells, primary screen for activators of glucose-dependent secretion of insulin | INS-1E GLuc reporter insulin secretion, 2-3 h | activation, % at 16.6 µM | 370,000 tested, 0.61% active;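 active means lowest replicate activation of at least 40%, so every replicate reaches that level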;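 further: 0% = median of neutral control wells and 100% = median of IBMX positive control wells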
ABCB6 inh 2 – ABCB6 transporter inhibitors, primary screen, K562-ABCB6 cells, flow cytometry, MLPCN library; ATP-binding cassette sub-family B member 6 (Homo sapiens), Q9NP58; K562-ABCB6 porphyrin accumulation, 1 h; stronger effect = lower value; 360,000 tested, 0.19% active; fluorescence ratio to DMSO, % at 10 µM;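 active means fluorescence ratio to DMSO below 75%, the collection mean minus 3 SD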;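 further: signal is porphyrin accumulated inside mitochondria; 100% equals median channel fluorescence of DMSO control wells; lower ratio means ABCB6 inhibition with less porphyrin fluorescence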
Target sequence (Q9NP58 whole entry, looked up): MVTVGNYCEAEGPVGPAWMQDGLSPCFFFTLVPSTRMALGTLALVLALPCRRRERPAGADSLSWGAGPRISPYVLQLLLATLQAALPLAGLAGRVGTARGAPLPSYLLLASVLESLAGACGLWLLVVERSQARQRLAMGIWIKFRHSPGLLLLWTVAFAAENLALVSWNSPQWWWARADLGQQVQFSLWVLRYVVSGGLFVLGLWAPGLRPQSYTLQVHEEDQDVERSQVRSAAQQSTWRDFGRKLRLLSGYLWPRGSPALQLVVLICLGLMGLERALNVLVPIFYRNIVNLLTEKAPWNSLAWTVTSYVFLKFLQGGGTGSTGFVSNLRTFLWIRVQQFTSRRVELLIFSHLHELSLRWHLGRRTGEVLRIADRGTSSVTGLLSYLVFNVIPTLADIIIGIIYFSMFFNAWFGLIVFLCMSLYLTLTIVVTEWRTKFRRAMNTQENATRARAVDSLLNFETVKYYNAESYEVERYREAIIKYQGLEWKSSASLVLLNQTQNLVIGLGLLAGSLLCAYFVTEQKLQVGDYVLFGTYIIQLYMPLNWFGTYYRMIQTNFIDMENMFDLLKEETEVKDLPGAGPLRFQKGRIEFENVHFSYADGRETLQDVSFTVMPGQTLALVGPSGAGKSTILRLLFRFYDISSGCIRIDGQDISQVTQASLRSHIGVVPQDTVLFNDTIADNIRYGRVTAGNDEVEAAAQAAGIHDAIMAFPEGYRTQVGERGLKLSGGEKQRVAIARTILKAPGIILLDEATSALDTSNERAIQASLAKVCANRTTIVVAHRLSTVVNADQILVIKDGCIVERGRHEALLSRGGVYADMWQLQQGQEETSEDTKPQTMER
iPSC survival up – enhancers of single-cell hiPSC survival, primary screen, ATPlite luminescence. survival enhancement, % at 20 µM. 360,000 tested, 0.044% active. 100% = ROCK inhibitor wells, 0% = DMSO; in the data active means survival enhancement above about 18%;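 further: cells exposed to compounds for 16 hours before the ATP read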
ARNT-TACC3 inh – disruptors of ARNT/TACC3 protein interaction, primary screen, biochemical, AlphaScreen, single concentration | AlphaScreen His-ARNT PAS-B/GST-TACC3 binding, luminescence; TACC3 fragment carries E629A point mutation | Transforming acidic coiled-coil-containing protein 3 (Homo sapiens), Q9Y6A5 | inhibition, % at 9.99 µM | 390,000 tested, 0.66% active;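 active means mean inhibition of replicates at least 50% and at least half of replicates each reaching 50%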;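 further: 0% = complete ARNT plus TACC3 wells and 100% = ARNT alone without TACC3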
NRP1-CendR mod – modulators of CendR peptide binding to NRP-1, primary screen, biochemical, fluorescence polarization, uHTS | Neuropilin-1 (Homo sapiens), O14786 | AID 602438, 2012 | inhibition, % at 25 µM | 360,000 tested, 0.85% active | FAM-RPARPAR peptide binding to NRP-1;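 active means inhibition or corrected inhibition above about 18%, plus a signal ratio from 0.5 to 1.5, limit read from the data, passing the limit was not always enough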
* = called active by the depositor. An excerpt weighted towards active compounds, which were near 1.8% of everything screened.

What do the screens show for `O=C(N[C@@H]1CC[C@@H](CCn2cc(-c3ccccc3)nn2)O[C@H]1CO)c1cnccn1`?
GSIS activator: 0.1; ARNT-TACC3 inh: 7.0

How did CCCNC(=O)c1nnsc1S(=O)(=O)c1ccc(Cl)cc1 do in these assays?
GSIS activator: 65.0*; ABCB6 inh 2: 99.0; iPSC survival up: -5.0; ARNT-TACC3 inh: -11.0; NRP1-CendR mod: -3.8

What do the screens show for `C[C@@H]1CN([C@@H](C)CO)S(=O)(=O)c2ccc(C#Cc3ccncc3)cc2O[C@H]1CN(C)C`?
GSIS activator: -0.3; ARNT-TACC3 inh: 1.9

How did COC(=O)c1cc2nc(-c3ccc(OC)c(OC)c3)cc(C(F)(F)F)n2n1 do in these assays?
ABCB6 inh 2: 102.0; iPSC survival up: 1.7; ARNT-TACC3 inh: 24.3; NRP1-CendR mod: 12.1

What do the screens show for `O=C1C=C(c2ccc(Oc3ccccc3)cc2)C[C@@H](c2ccc(Cl)cc2)C1`?
GSIS activator: -13.1; ABCB6 inh 2: 99.0; iPSC survival up: 1.0; ARNT-TACC3 inh: -3.4; NRP1-CendR mod: 32.3*

How did CCOC(=O)c1[nH]c(C)c(C(=O)NCC2CCCO2)c1C (stereo not given) do in these assays?
ABCB6 inh 2: 98.0; iPSC survival up: 3.6; ARNT-TACC3 inh: -13.2; NRP1-CendR mod: 22.3*

Results for Cc1ccc(NC(=O)CCNC(=O)c2ccc([N+](=O)[O-])cc2)cc1S(=O)(=O)N(C)C ?
GSIS activator: -1.9; ABCB6 inh 2: 96.0; iPSC survival up: -0.5; ARNT-TACC3 inh: -3.4; NRP1-CendR mod: 39.1*

Results for Oc1c(C(Nc2ccccn2)c2ccccn2)ccc2cccnc12 (stereo not given) ?
GSIS activator: -6.7; ABCB6 inh 2: 90.0; iPSC survival up: 0.2; NRP1-CendR mod: -11.1

What do the screens show for `CCOc1ccc(S(=O)(=O)NC(Cc2cnc[nH]2)C(=O)O)cc1` (stereo not given)?
GSIS activator: 18.7; ABCB6 inh 2: 102.0; iPSC survival up: -0.1; ARNT-TACC3 inh: 15.8; NRP1-CendR mod: 12.6

How did CCc1ccc(S(=O)(=O)/N=C2/C=C(Sc3ncn[nH]3)C(=O)c3ccccc32)cc1 do in these assays?
ABCB6 inh 2: 98.0; iPSC survival up: -4.0; ARNT-TACC3 inh: 35.8*; NRP1-CendR mod: 10.4

What do the screens show for `Cc1ccc(S(=O)(=O)Nc2ccc(C(=O)N3CCOCC3)cc2)cc1`?
GSIS activator: 6.3; ABCB6 inh 2: 95.0; iPSC survival up: -0.5; ARNT-TACC3 inh: -7.8; NRP1-CendR mod: -0.8

What do the screens show for `CN1CCN(C(=O)C[C@@H]2CC[C@@H]3[C@H](COC[C@@H](O)CN3C(=O)C3CCCC3)O2)CC1`?
GSIS activator: 4.0; ARNT-TACC3 inh: -2.3

How did CCOc1ccc(C(=O)CCNC(Cc2cnc[nH]2)C(=O)O)cc1 (stereo not given) do in these assays?
GSIS activator: 15.1; ABCB6 inh 2: 90.0; iPSC survival up: -1.5; ARNT-TACC3 inh: 60.9*; NRP1-CendR mod: -2.2

What do the screens show for `CCc1nnc(NC(=O)C(NC(=O)c2ccccc2Cl)C(C)C)s1` (stereo not given)?
GSIS activator: 0.3; ABCB6 inh 2: 100.0; iPSC survival up: 0.7; ARNT-TACC3 inh: -1.8; NRP1-CendR mod: 2.4

How did Cc1ccc(C)c(NC(=O)C2(C)CCN2C(C)C)c1 (stereo not given) do in these assays?
GSIS activator: 7.8; ABCB6 inh 2: 101.0; iPSC survival up: -3.2; NRP1-CendR mod: 7.0

How did CCN(CC)CCOC(=O)c1ccc(N/C=C(/C#N)c2nc(-c3ccc(OC)c(OC)c3)cs2)cc1 do in these assays?
GSIS activator: 56.2*; ABCB6 inh 2: 107.0; iPSC survival up: -0.6; ARNT-TACC3 inh: 3.3; NRP1-CendR mod: -11.6

What do the screens show for `CCNC(=O)Nc1ccc2c(c1)C(=O)N(C)[C@H]1CC[C@@H](CC(=O)NCC3CC3)O[C@H]1CO2`?
GSIS activator: 3.8; ARNT-TACC3 inh: -2.0

Results for CN(CC(=O)Nc1ccccc1Cl)C(=O)COC(=O)c1ccc([N+](=O)[O-])s1 ?
GSIS activator: -7.0; ABCB6 inh 2: 103.0; iPSC survival up: -0.2; ARNT-TACC3 inh: 46.3*; NRP1-CendR mod: -23.6
